L3MBTL1 inh: L3MBTL1 (human) inhibition. Q9Y468. 0.66% of 230,000 active. AID 485360. Potency, µM (doses to about 57.1 µM), for the others: top-dose activity, negative = inhibition, hits mostly inhibitors. AlphaScreen L3MBTL1–H3K9me1 peptide binding; further: on the % scale 0 is the no-effect control and ±100 the full control effect; nearly all actives have a fitted effect of over 60% in size
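Displacement of a biotinylated histone H3(1-15) peptide monomethylated at Lys9 (75 nM) from L3MBTL1 (50 nM) was measured by AlphaScreen after a 30 min room-temperature compound incubation; cefsulodin titration served as intraplate control.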
HP1b chromo inh: blocks HP1-beta chromodomain binding to methylated histone tails; P83916; AlphaScreen HP1-beta / biotin-H3K9me3 peptide binding; Potency, µM (top dose mostly 114 µM), without a hit: at the highest dose activity change, negative = inhibition, hits mostly inhibitors; 0.56% of 390,000 active; AID 540317; further: nearly all actives have a fitted effect of over 70% in size
Target sequence (P83916 whole entry, looked up): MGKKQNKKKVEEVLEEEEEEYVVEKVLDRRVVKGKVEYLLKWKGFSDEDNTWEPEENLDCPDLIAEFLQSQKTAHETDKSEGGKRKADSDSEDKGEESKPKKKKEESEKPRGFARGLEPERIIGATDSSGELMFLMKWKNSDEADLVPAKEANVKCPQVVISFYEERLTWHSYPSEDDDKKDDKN
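HP1-beta protein (50 nM final) preincubated 30 min at room temperature with biotinylated H3(1-18)K9me3 peptide (50 nM) in PBS pH 7.4, 0.01% Tween-20, then compound added for 30 min. AlphaScreen streptavidin donor/nickel chelate acceptor beads (10 ug/mL final), 30 min dark, luminescence read.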
JMJD2A Tudor: JMJD2A Tudor domain (human) inhibition; O75164; AlphaScreen JMJD2A-Tudor / H3K4me3 peptide binding; Potency, µM (series often up to 114 µM), without a hit: at the highest dose activity change, negative = inhibition, hits mostly inhibitors; 4.4% of 390,000 active; AID 504339; further: on the % scale 0 is the no-effect control and ±100 the full control effect; nearly all actives have a fitted effect of over 50% in size
G9a block: inhibitors of human histone lysine methyltransferase G9a; Q96KQ7; G9a H3K9 monomethylation, AlphaScreen, 2 h; Potency, µM (top dose mostly 102 µM), without a hit: at the top dose activity, negative = inhibition, hits mostly inhibitors; 8.8% of 350,000 active; AID 504332; further: on the % scale 0 is the no-effect control and ±100 the full control effect; nearly all actives have a fitted effect of over 75% in size
Target sequence (Q96KQ7 913-1193 limits assumed): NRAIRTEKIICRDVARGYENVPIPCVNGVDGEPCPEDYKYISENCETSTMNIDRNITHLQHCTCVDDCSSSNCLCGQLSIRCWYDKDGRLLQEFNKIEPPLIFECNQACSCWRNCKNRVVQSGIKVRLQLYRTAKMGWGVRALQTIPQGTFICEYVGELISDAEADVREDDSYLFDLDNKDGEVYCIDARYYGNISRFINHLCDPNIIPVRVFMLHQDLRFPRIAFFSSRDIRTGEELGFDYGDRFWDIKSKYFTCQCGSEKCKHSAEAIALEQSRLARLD
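Enzyme 20 nM + cpd, 15 min RT; add b-H3K9 pep 500 nM / SAM 20 uM; 2 h RT; anti-H3K9me1 Ab 0.5 ug/mL + SA donor / anti-rabbit acceptor beads 20 ug/mL each, 10 min; AlphaScreen read.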
BAZ2B inh: BAZ2B (human) inhibition | Q9UIF8 | AlphaScreen BAZ2B-H3K14Ac peptide displacement | Potency, µM (doses to about 114 µM), inactives show at the top dose activity change, negative = inhibition, most hits filed as inhibitors | 4.4% of 360,000 active | AID 504333; further: on the % scale 0 is the no-effect control and ±100 the full control effect; nearly all actives have a fitted effect of over 60% in size
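Complex of BAZ2B and biotin-H3K14Ac (50 nM apiece) forms over 30 min at RT, then faces library compounds up to 110 uM for another 30 min; AlphaScreen beads added, 20 min dark incubation, luminescence read.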
Active calls of the source: *; ? = inconclusive; nt = no result given; ! = not confirmed by another sample; [ ] = another dose, or the depositor's remark. Hits are enriched below; roughly 11% of the tested compounds scored in any of these assays. The call rests on the fitted dose curve; in most records, active means well fitted inhibition curve with a large enough effect; inconclusive means small, poorly fitted or top-dose-only effect; inactive means no such curve, though single readings can be large or run the other way. Potency means the concentration at half of the fitted maximal effect.

SMILES | L3MBTL1 inh | HP1b chromo inh | JMJD2A Tudor | G9a block | BAZ2B inh
Cc1ccc(C(=O)/C=C/C(=O)c2ccc(C)cc2)cc1 | 12.6% | ? | -23.1% | 1.58µM* | 6.0%
CCC(=O)c1ccc(OCCn2cncn2)cc1 | -5.1%[11.4 µM] | 58.0% | -8.1% | 6.8%[12.7 µM] | -0.4%
C/C(=N\Nc1ccc([N+](=O)[O-])cc1)c1ccc(N)cc1 | 43.5% | -30.0% | ? | 7.08µM* | -2.9%
Cc1cc(NC(=O)CCC(=O)N(CCC(C)C)C(C(=O)NC2CCCC2)c2ccccc2C)no1 (stereo not drawn) | nt | 22.1% | -13.6% | 2.0% | 0.0%
COC(=O)C1=C(C)NC(=O)/C1=C\c1ccco1 | -2.2% | 0.5% | -31.6% | -50.1% | ?
Cc1ccc(-n2nc3ccc(NC(=S)NC(=O)/C=C/c4ccco4)cc3n2)cc1 | -0.3% | 28.2% | -17.9% | 23.3%[59 µM] | 0.2%
Cc1ccc(NC(=O)CSc2nc(-c3ccco3)cc(C(F)(F)F)n2)cc1 | nt | 37.3% | 4.5% | 29.0%[59 µM] | 4.7%
COc1ccc(N2CCN(C(=O)c3cccn3-c3nnc(N4CCCC4)s3)CC2)cc1 | nt | 24.4% | -19.2% | ? | ?
Cc1ccc2[nH]c3c(c2c1)CN(C(=O)CN1CCN(c2ccccc2F)CC1)CC3 | -0.5% | nt | nt | 31.6µM* | -25.2%
CN(Cc1ccco1)C(=O)c1ccc2c(c1)N(Cc1ccccc1F)C(=O)c1ccccc1S2 | nt | 11.4% | ? | -31.5%[59 µM] | -19.4%
Cc1ccc(N/N=C(\C#N)C(=O)c2ccsc2)cc1 | -3.8% | -17.4% | 35.5µM* | ? | ?
Fc1ccc(N2CCN(c3ncnc4[nH]ncc34)CC2)cc1 | nt | 5.2% | -16.5% | -1.0%[59 µM] | 1.2%
Cc1nc(N2CCCC2)c2c(C(=O)Nc3ccc(C)c(Cl)c3)c(C)oc2n1 | nt | 47.8% | -14.2% | -6.4%[59 µM] | 6.9%[57.1 µM]
CCC(C)N(CCNC(=O)CC1Oc2ccc(C)cc2NC1=O)C1CCCCC1 (stereo not drawn) | nt | 36.4% | -14.1% | 50.1µM* | 9.3%
COc1ccc(S(=O)(=O)NCCS(=O)(=O)N2CCN(c3ccccc3)CC2)cc1C | nt | 16.4%[57 µM] | -33.2% | 4.8%[59 µM] | -12.6%
COc1ccc(OC)c(C(=O)NC(CC(N)=O)c2ccc(NCc3ccc(F)c(F)c3)c([N+](=O)[O-])c2)c1 (stereo not drawn) | -12.0% | -10.9% | ? | 89.1µM* | 44.7µM*
COc1ccc(/C=N/Nc2ccc(C(=O)O)cc2)cc1OC | -4.0% | 38.4% | -16.8% | -35.7% | -11.2%
CS(=O)(=O)c1ccc2nc(NC(=O)c3ccccc3Br)sc2c1 | 2.6% | 33.9% | -7.9% | 50.1µM* | -2.0%
COc1ccc(NC(=O)c2ccccc2[N+](=O)[O-])cc1 | 4.3% | 30.2% | -7.9% | 18.9%[59 µM] | 3.3%
Cc1ccc(N2C(=O)CC(Sc3nccc(C)n3)C2=O)cc1 (stereo not drawn) | -13.1% | 82.5% | -7.5% | ? | -11.0%
O=[N+]([O-])c1cccc(/C=N/N2CCN(c3ccccn3)CC2)c1 | -0.1% | ? | -21.6% | 31.6µM* | -37.7%
Fc1ccc(C2c3[nH]c4ccccc4c3CCN2CCCn2cccn2)cc1 (stereo not drawn) | -25.8% | -18.4% | ? | 4.8%[59 µM] | 39.8µM*
O=[N+]([O-])c1ccc(Cl)c(-c2ccc(/C=N/n3cnnc3)o2)c1 | nt | -9.4% | ? | 70.8µM* | ?
COc1ccc(/C=N/NC(=O)C[n+]2ccccc2)c(OC)c1 | 1.6% | 40.6% | 3.2% | -19.5% | -13.4%
C=CCOc1ccccc1/C=c1\sc2nc(=O)c(C)nn2c1=O | ? | -7.3% | ? | ? | ?
SMILES | L3MBTL1 inh | HP1b chromo inh | JMJD2A Tudor | G9a block | BAZ2B inh
CS(=O)(=O)c1ccc2sc(NC(=O)c3cc4ccccc4o3)nc2c1 | nt | 25.0% | 1.4% | 39.8µM* | -13.3%
COc1ccc(OC)c(NC(=O)COc2coc(CN3CCc4ccccc43)cc2=O)c1 | -20.8% | 5.9% | -28.3% | ? | ?
O=c1/c(=C/c2ccco2)sc2nc(-c3ccccc3Br)nn12 | ? | 8.91µM* | 50.1µM* | 22.4µM* | 44.7µM*
COc1cc(/C=C/C(=O)Nc2nnc(CC(C)C)s2)cc(OC)c1OC | 34.5% | 6.9% | -1.4% | -5.9%[59 µM] | 22.4%
CC1CC(C)CN(C(=O)COC(=O)c2cc([N+](=O)[O-])ccc2N2CCOCC2)C1 (stereo not drawn) | 6.1% | -1.2% | -24.8% | 79.4µM* | -10.7%
CC1Cc2ccccc2N1C(=O)COC(=O)Cc1ccc(F)cc1 (stereo not drawn) | 3.5% | 53.9% | 13.8% | 10.7% | 7.8%
COC(=O)c1cc(NC2c3ccccc3C(=O)N2Cc2ccco2)cc(C(=O)OC)c1 (stereo not drawn) | nt | 25.5% | -9.7% | -1.4% | -3.2%
C=CCN1C(=O)C2(NC(=O)c3ccccc3N2)c2ccccc21 (stereo not drawn) | 5.2% | 35.9% | 10.7% | -0.3% | -14.1%
NC(=O)CSc1nc2scc(-c3ccco3)c2c(=O)n1-c1ccccc1 | nt | ? | 44.7µM* | ? | ?
CC(C)n1c(=O)[nH][nH]c1=S | 1.7% | 12.6µM* | 8.91µM* | 0.891µM* | 50.1µM*
Cc1cc(NS(=O)(=O)c2ccc(NC(=O)COc3c(C)cc(Br)cc3C)cc2)no1 | nt | 27.6% | -11.3% | 56.2µM*! | -34.4%
COc1ccc(O[C@H]2C=C[C@@H](c3ccccc3)O[C@@H]2CO/N=C(\C)CCC(=O)OC[C@H]2O[C@H](c3ccccc3)C=C[C@@H]2Oc2ccc(OC)cc2)cc1 | -11.1% | nt | nt | 44.7µM* | ?
Cc1nnc(Sc2cc(NCCCO)c([N+](=O)[O-])c3nonc23)s1 | -19.7% | 12.6µM* | 28.2µM* | 5.62µM* | -24.6%
COc1ccc(C(=O)N/C(=C/c2ccco2)C(=O)NCc2ccco2)cc1 | nt | 21.9% | -22.5% | ? | -13.3%
O=C(O)Cn1c(=O)c2c3c(sc2n(Cc2ccccc2)c1=O)CCCC3 | nt | 58.8% | 0.3% | -34.3% | 89.1µM*
Cn1c2cc(Br)sc2c2cnn(Cc3ccc(F)cc3)c(=O)c21 | 1.1% | nt | nt | -38.4%[12.7 µM] | -3.2%
CCCC(c1nnnn1CC(=O)OCC)N(Cc1cc2c(C)cc(C)cc2[nH]c1=O)C1CCCC1 (stereo not drawn) | -2.1% | 26.1% | -23.4% | 28.2µM* | -38.4%
COc1ccccc1NC(=O)CSc1ccc(-c2ccc(-n3cccn3)cc2)nn1 | -5.2% | 15.4% | -7.5% | 1.9%[0.501 µM] | ?
CSc1ccc(CCNC(=O)CCCn2c(=O)c3cccn3c3ccccc32)cc1 | nt | -0.8% | ? | 14.1µM* | -31.4%
CC(Oc1ccc(Br)cc1)C(=O)Nc1ccc(S(=O)(=O)NC2=NCCCCC2)cc1 (stereo not drawn) | nt | 34.6% | -14.3% | nt | nt
O=c1oc(-c2cccc(S(=O)(=O)N3CCOCC3)c2)nc2ccccc12 | ? | 40.9% | -6.9% | 10µM* | 39.5%
CCOc1ccc(-n2cc(-c3ccccc3)c3c(NCCc4ccccc4)ncnc32)cc1 | nt | 32.6% | -28.1% | -9.5%[59 µM] | ?
C#CCOCCOCCOCCNc1nc(N2CCN(C(=O)CCCCCCCCCCNC(=O)Cn3cc(C[C@@H](C)O)nn3)CC2)nc(N2CCN(C(=O)CCCCCCCCCCNC(=O)[C@H](CCCCN)n3cc(C[C@@H](C)CC)nn3)CC2)n1 | -0.3% | ? | 79.4µM* | -49.1%[12.7 µM] | ?
